Drawing on PubChem BioAssay (NCI), this text covers growth inhibition for 40 compounds.

About 79,000 compounds went through this panel and 15% of them were active in at least one assay; those are over-represented in the sample as a whole. A number with no mark means an inactive call. Calls of active or inactive are those of the source. Cut-off read from the data, not from the text of the source: active = growth inhibition above about 70%; inactive = the rest.

One test in a line: NCI Yeast Anticancer Drug Screen. Data for the sgs1 mgt1 strain (AID 161).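 Note: 0% = growth of cultures given vehicle only.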 The following applies: S. cerevisiae sgs1 mgt1 strain, at 50.0 µM (retest, dose inferred, filed as 5.0), stronger effect = higher value. In short, it runs like this:
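Test agents were incubated with a DNA-repair-mutant yeast strain. Growth was then read and compared against vehicle-treated controls.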
`Cc1nc2c(cnn2-c2ccccc2)c(=O)o1`: the growth inhibition was -62%.

`CCOC(=O)C(=O)Nc1nc2c(s1)C(=O)c1ccccc1C2=O`: the growth inhibition is 99% (active).

Take `O=C(CCl)OCC(=O)c1ccc(-c2ccccc2)cc1`: the growth inhibition was 99% (active).

Take `ICCCCCCCCCC[n+]1ccc2ccccc2c1`: the growth inhibition was 99% (active).

For the compound `CCC(C)OC(=O)Nc1cccc(Cl)c1` (stereo not given), the growth inhibition is 14%.

As for `COc1ccccc1CN1CCCN(Cc2ccccc2OC)C1c1ccccc1F`, the growth inhibition is 8%.

Take `ON=C(CC(O)(C(F)(F)Cl)C(F)(F)Cl)CC(O)(C(F)(F)Cl)C(F)(F)Cl`: the growth inhibition was 99% (active).

Take `COC(=O)Cn1/c(=N\N=C(/C)c2ccc(C)cc2)sc2ccccc21`: the growth inhibition was 28%.

Take `CCN(CC)CCOc1ccc(NC(=S)Nc2ccc(OCC(C)C)cc2)cc1`: the growth inhibition was 76% (active).

As for `CCCCCCCCCCNC(=O)CBr`, the growth inhibition is 99% (active).

`CN(C)c1ccc(N=Nc2ccc(/C=C3\CCOC3=O)cc2)cc1`: the growth inhibition was -6%.

In the case of `CCc1cccc(CC)c1NC(=O)C1=C(C)NC(C)=C(C(=O)Nc2c(CC)cccc2CC)C1c1ccc2c(c1)OCO2`, the growth inhibition was 45%.

For the compound `Nc1cc2[nH]c(=O)c3cc(Cl)ccc3c2cc1Cl`, the growth inhibition was 86% (active).

As to `COc1ccc(OC(C)=O)c2c1CCC=CC2=O`, the growth inhibition was 93% (active).

As to `COc1ccc(-c2n[nH]c(C(F)(F)F)c2N=NN(C)C)cc1OC`, the growth inhibition was 99% (active).

As for `CCC(=NCCCCCCN=C(CC)c1cc(C)cc([N+](=O)[O-])c1O)c1cc(C)cc([N+](=O)[O-])c1O.[Fe]`, the growth inhibition was 35%.

`COc1ccc(CN2CCCN(Cc3ccc(OC)cc3)C2Cc2cc(Cl)ccc2OC)cc1`: the growth inhibition was 63%.

Regarding `Cc1cc(Cc2ccc(Cl)cc2)ccc1O`, the growth inhibition was 99% (active).

As to `CNCCN[C@@H]1c2cc3c(cc2[C@@H](c2cc(OC)c(O)c(OC)c2)[C@H]2C(=O)OC[C@@H]21)OCO3`, the growth inhibition was 75% (active).

Regarding `Cc1cc(NC(=S)SC(C)C)ccc1Br`, the growth inhibition was 99% (active).

In the case of `CC1CC2(C)ON=C(c3ccccc3)N2c2ccccc2S1` (stereo not given), the growth inhibition is 94% (active).

Regarding `O=C(Cc1ccccc1)OC(C(=O)c1ccccc1)c1ccccc1` (stereo not given), the growth inhibition is 93% (active).

Turning to `Nc1ccc2ccccc2c1N=Nc1ccccc1`, the growth inhibition is 98% (active).

With `Clc1ccc(C(c2ccc(Cl)cc2)c2cncnc2)cc1`, the growth inhibition is 95% (active).

As to `OC(C(=Nc1ccccc1)c1ccccc1)c1ccccc1` (stereo not given), the growth inhibition is 98% (active).

Still in this test, the particulars now being: S. cerevisiae sgs1 mgt1 strain, at 50.0 µM, stronger effect = higher value.
With `COc1ccc(N=N/N=c2\sc3cc(Cl)ccc3n2C)cc1`, the growth inhibition is -30.4%.

On to `O=c1ccc2nc3ccccc3ccc-2c1`, for which the growth inhibition is 18.3%.

Regarding `CC(=O)Nc1ccc(O)c(=O)cc1`, the growth inhibition is 96.1% (active).

`CC(=O)Oc1c([N+](=O)[O-])cc(-c2ccccc2)cc1[N+](=O)[O-]`: the growth inhibition is 66.3%.

Take `Cc1cc(O)c(C)c(C)c1N=Nc1ccccc1`: the growth inhibition was 58.5%.

For `CCCCCCCC/C=C\CCCCCCCC(=O)O` (tested in a mixture with another compound), the growth inhibition is 89.7% (active).

Turning to `O=S(=O)(Nc1ccc(Cl)cc1)c1ccccc1`, the growth inhibition was 47.7%.

On to `COC(=O)[C@@]12OC[C@]34[C@H]([C@@H](O)[C@@H]1O)[C@@]1(C)CC(=O)C(O)=C(C)[C@@H]1C[C@H]3OC(=O)[C@H](OC(=O)C(Cc1ccccc1)NC(=O)OC(C)(C)C)[C@@H]24` (stereo not given in full), for which the growth inhibition was 86.8% (active).

With `CSC(=S)n1nc(-c2cccs2)c(N=Nc2ccc(Cl)cc2)c1C(F)(F)F`, the growth inhibition is 46.5%.

Turning to `CCN1C2=NCCN2S(=O)(=O)c2ccccc21`, the growth inhibition was -27.9%.

Turning to `CCCc1cc(-c2ccc(O)c(CCC)c2)ccc1O`, the growth inhibition is 99.5% (active).

In the case of `O=[N+]([O-])c1ccc(-c2cccc(Cl)c2)c([N+](=O)[O-])c1`, the growth inhibition was 99.2% (active).

In the case of `COC(=O)Oc1nn(C(=O)OC)c(=O)c2ccccc12`, the growth inhibition is 44.4%.

Take `Cc1n(CC(C)C)c2c([n+]1CC(=O)c1ccc([N+](=O)[O-])cc1)C(=O)c1ccccc1C2=O`: the growth inhibition is 91.3% (active).

Regarding `O=C(c1ccccc1)C1C(c2ccccc2)OP(c2ccccc2)(c2ccccc2)(c2ccccc2)C1c1ccccc1` (stereo not given), the growth inhibition is 99.8% (active).

As to `Cc1nc2c(cnn2-c2ccccc2)c(=O)o1`, the growth inhibition is -3.15%.

For `CCOC(=O)C(=O)Nc1nc2c(s1)C(=O)c1ccccc1C2=O`, the growth inhibition is 96.9% (active).

Consider `O=C(CCl)OCC(=O)c1ccc(-c2ccccc2)cc1`, for which the growth inhibition is 21.2%.

In the case of `ICCCCCCCCCC[n+]1ccc2ccccc2c1`, the growth inhibition was 89.3% (active).

For `CCC(C)OC(=O)Nc1cccc(Cl)c1` (stereo not given), the growth inhibition was 79.5% (active).

Regarding `COc1ccccc1CN1CCCN(Cc2ccccc2OC)C1c1ccccc1F`, the growth inhibition is 62.6%.

As to `ON=C(CC(O)(C(F)(F)Cl)C(F)(F)Cl)CC(O)(C(F)(F)Cl)C(F)(F)Cl`, the growth inhibition was 99.5% (active).

Turning to `COC(=O)Cn1/c(=N\N=C(/C)c2ccc(C)cc2)sc2ccccc21`, the growth inhibition was 40.4%.

As for `CCN(CC)CCOc1ccc(NC(=S)Nc2ccc(OCC(C)C)cc2)cc1`, the growth inhibition was 81.8% (active).

With `CCCCCCCCCCNC(=O)CBr`, the growth inhibition was -1.3%.

Take `CN(C)c1ccc(N=Nc2ccc(/C=C3\CCOC3=O)cc2)cc1`: the growth inhibition is -0.65%.

On to `CCc1cccc(CC)c1NC(=O)C1=C(C)NC(C)=C(C(=O)Nc2c(CC)cccc2CC)C1c1ccc2c(c1)OCO2`, for which the growth inhibition is 93.2% (active).

Take `Nc1cc2[nH]c(=O)c3cc(Cl)ccc3c2cc1Cl`: the growth inhibition was 47.6%.

Consider `COc1ccc(OC(C)=O)c2c1CCC=CC2=O`, for which the growth inhibition is 61.3%.

With `COc1ccc(-c2n[nH]c(C(F)(F)F)c2N=NN(C)C)cc1OC`, the growth inhibition is 99.4% (active).

Take `CCC(=NCCCCCCN=C(CC)c1cc(C)cc([N+](=O)[O-])c1O)c1cc(C)cc([N+](=O)[O-])c1O.[Fe]`: the growth inhibition is 72.2% (active).

Regarding `COc1ccc(CN2CCCN(Cc3ccc(OC)cc3)C2Cc2cc(Cl)ccc2OC)cc1`, the growth inhibition is 80.7% (active).

On to `Cc1cc(Cc2ccc(Cl)cc2)ccc1O`, for which the growth inhibition is 99.2% (active).

Regarding `CNCCN[C@@H]1c2cc3c(cc2[C@@H](c2cc(OC)c(O)c(OC)c2)[C@H]2C(=O)OC[C@@H]21)OCO3`, the growth inhibition is 88.1% (active).

With `Cc1cc(NC(=S)SC(C)C)ccc1Br`, the growth inhibition is 71.8% (active).

On to `CC1CC2(C)ON=C(c3ccccc3)N2c2ccccc2S1` (stereo not given), for which the growth inhibition was 82.7% (active).

Consider `O=C(Cc1ccccc1)OC(C(=O)c1ccccc1)c1ccccc1` (stereo not given), for which the growth inhibition is -0.1%.

In the case of `Nc1ccc2ccccc2c1N=Nc1ccccc1`, the growth inhibition was 99.1% (active).

On to `Clc1ccc(C(c2ccc(Cl)cc2)c2cncnc2)cc1`, for which the growth inhibition is 89.4% (active).

As for `OC(C(=Nc1ccccc1)c1ccccc1)c1ccccc1` (stereo not given), the growth inhibition was 99.2% (active).
